Values joined by “and” are separate entries in the source; they are usually repeats but may differ in a detail not shown here. Equal values may be shown once. The panel holds about 83,000 compounds, 20% with a hit somewhere; the sample as a whole holds those more often.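 Each cell line was grown in a 96-well plate and treated with one concentration of compound for 48 hours. Values below 10 were considered active.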 Active and inactive are the calls of the source.
System: HT29 colon
Assay: NCI-60 one-dose screen, 48 h (100 = growth as untreated, 0 = no growth, -100 = all killed)
Conditions: 10 µM unless noted
Description: Growth inhibition of the HT29 human tumor cell line is measured as a screen for anti-cancer activity. Cells are grown in 96 well plates and exposed to the test compound for 48 hours. Compounds are tested at a single concentration, which is 10^-5 M for most compounds. The reported endpoint is percent growth (GI% or GIPRCNT), where numbers from 0 - 100% represent growth inhibition, and numbers from -100% - 0 represent cell death. For example, a value of 40 represents 60% growth inhibition. A value of 0 means no net growth occurred over the course of the experiment. A value of -40 indicates 40% of cells at the beginning of the experiment died by the end of the experiment. A value of -100 means all cells are dead at the end of the experiment.
NCI-60 Human Tumor Cell Lines Screen was performed using the standard one-dose NCI protocol, which is described in more detail at https://dtp.cancer.gov/discovery_development/nci-60/default.htm.
Compounds with GIPRCNT values below 10 were considered active. Activity score was based on GIPRCNT using the following formula: […]
Score is 0 for GIPRCNT values of 100 or above, 50 for GIPRCNT values of 0, and 100 for GIPRCNT values of -100.

Row | SMILES | growth
1 | O=C(/C(Cl)=N/O)c1ccc(-c2ccccc2)cc1 | 80.1% (inactive)
2 | CCOc1cc(F)c([N+](=O)[O-])cc1[N+](=O)[O-] | 2.66% (active)
3 | O=C(Nc1ccc(Cl)c(Cl)c1)OCc1ccco1 | 34% (inactive)
4 | CN(C)c1ccc(C(=C2C=CC(=[N+](C)C)C=C2)c2ccc(N(C)C)cc2)cc1 | -19.7% (active)
5 | c1ccc(-c2cc3cc4ccccc4cn3c2)cc1 | 105% (inactive)
6 | S=c1[nH]c2cc(Cl)ccc2s1 | 102% (inactive)
7 | O=C(c1ccccc1)c1cc2ccccc2oc1=O | 113% (inactive)
8 | CC(=O)Nc1ccc(C(=O)CCl)cc1 | 8.26% (active)
9 | Nc1ccc(-c2ccc(N)c(S(=O)(=O)O)c2)cc1S(=O)(=O)O | 109% (inactive)
10 | CC(/C=N/NC(N)=S)Cc1ccc(C(C)C)cc1 (stereo not given) | 47.1% (inactive)
11 | CN(C)c1ccc(/C=C/c2nccc3ccccc23)cc1 | 98.6% (inactive)
12 | OC(c1cc(-c2ccc(Cl)cc2)nc2c(Cl)cccc12)C1CCCCN1 (stereo not given) | -86.3% (active)
13 | N=C1C=C(N)C(=O)c2ccccc21 | -38.8% (active)
14 | Oc1ccc2ccccc2c1N=Nc1ccccn1 | 20.9% (inactive)
15 | CC1(C)N=c2cc3c(cc2N1c1ccc(Cl)cc1)=Nc1ccccc1N3c1ccc(Cl)cc1 | 60.4% (inactive)
16 | CCCCCCCCCCCCCCCCCC[S+](C)CC (stereo not given) | 4.75% (active)
17 | N#C/C(=N\Nc1ccc(Cl)cc1)C(=O)C1CC1 | 67.6% (inactive)
18 | O=C(c1ccccc1)N(CCCl)C(=O)N(CCCl)C(=O)c1ccccc1 | 97.4% (inactive)
19 | Cc1cc2nc(CC(=O)c3ccncc3)c(=O)[nH]c2cc1C | 105% (inactive)
20 | OC(c1cc(C23CC4CC(CC(C4)C2)C3)nc2c(Cl)cc(Cl)cc12)C1CCCCN1 (stereo not given) | -89.8% (active)

Row | SMILES | growth
21 | CC1(O)CCCCCC1 | 110% (inactive)
22 | N=C(N)Sc1cccc[n+]1[O-] | 50.3% (inactive)
23 | CC(C)(C)CC(C)(C)c1ccc(OCCOCCSC(=N)N)cc1 | -7.31% (active)
24 | Cc1cc(=O)oc2cc(O)cc(O)c12 | 107% (inactive)
25 | O=[N+]([O-])c1ccc([I+]c2ccccc2)cc1 | -55.8% (active)
26 | O=C1C=CC(=O)N1C1CCCCCCCCCCC1 | 45.2% (inactive)
27 | O=C1Nc2ccc(Br)cc2C1=O | 100% (inactive)
28 | CN=C(N)N/N=C(\c1ccccc1)c1ccc(Br)cc1 | -7.67% (active)
29 | CCCOC(=O)c1nc(N(CC2CCCCC2)C(=O)NC)sc1/N=C/c1ccccc1 | -37.7% (active)
30 | CCN(CC)CC(O)c1cc(-c2ccc(Cl)cc2)nc2cc(Cl)ccc12 (stereo not given) | -50.1% (active)
31 | O=C1c2ccccc2Cc2cccc(Cl)c21 | 87.7% (inactive)
32 | COc1ccc2nc3cc(Cl)ccc3c(NCCCCCN3CCCCC3)c2c1 | -41.3% (active)
33 | COC(=O)C(=[N+]=[N-])C(=O)c1ccc([N+](=O)[O-])o1 | 61.5% (inactive)
34 | O=[N+]([O-])c1ccc(C2N(Cc3ccc(Cl)cc3)CCN2Cc2ccc(Cl)cc2)cc1 | 73.3% (inactive)
35 | Nc1nc(-c2ccccc2)nc(N)c1N=O | 14.5% (inactive)
36 | O=C(Nc1ccc(Cl)c(Cl)c1)Nc1ccccc1O | 112% (inactive)
37 | OC(c1cc(-c2ccc(C(F)(F)F)cc2)nc(C(F)(F)F)c1)C1CCCCN1 (stereo not given) | -49.8% (active) and -67.9% (active) and -54.8% (active)
38 | O=C(/C=C/c1ccccc1)c1ccccc1O | 84.5% (inactive)
39 | CCN(CC)CCNc1ccc([N+](=O)[O-])c2sc3ccccc3c(=O)c12 | 9.13% (active)
40 | O=C1C(=O)c2cccnc2-c2ncccc21 | -62.9% (active)

Source: PubChem BioAssay (NCI)
